# NPSR antag: antagonists of human neuropeptide S receptor cAMP signaling. Q6W5P4. AID 1461. Potency, µM (titrated, usually from 38.3 µM), without a hit: top-dose activity change, negative = inhibition, actives largely listed as inhibitors. CHO-NPSR cells, cAMP TR-FRET, antagonist mode. hit rate 1% among 220,000; also: nearly all actives have a fitted effect of over 50% in size
# ALDH1A1 block: inhibitors of human aldehyde dehydrogenase 1A1; P00352; Purified ALDH1A1, NADH fluorescence, propionaldehyde substrate; Potency, µM (titrated, usually from 75.3 µM), inactives show at the top dose activity, negative = inhibition, hits mostly inhibitors; hit rate 7.3% among 220,000; active = well fitted inhibition curve with a large enough effect, not every such curve was filed as active; inconclusive = small, poorly fitted or top-dose-only effect, or another doubt; inactive = no such curve, though single readings can be large or run the other way;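 also: plate controls were no enzyme wells and a reference inhibitor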
# Tau fluor counter: counter-screen for tau fibril formation inhibitors; tau K18 P301L Alexa594 fluorescence, heparin fibrillization; Potency, µM (titrated, usually from 57.7 µM), for inactives: top-dose activity change, negative = decrease; hit rate 0.93% among 280,000; also: nearly all actives have a fitted effect of over 55% in size
#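 Human tau K18 P301L (15 uM unlabeled, 0.24 uM Alexa 594-labeled) in 100 mM sodium acetate pH 7 with 20 uM heparin, 6 hr at 37 C. ThT 30 uM added, 1 hr ambient; Alexa 594 FP and total fluorescence read at 555/632 nm.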
# Tau fibril FP: blocks human tau fibril formation measured by polarization | P10636 | K18 P301L tau heparin fibrillization, Alexa594 FP, 6 h | hit rate 0.39% among 280,000 | AID 1468 | Potency, µM (titrated, usually from 57.7 µM), for inactives: top-dose activity, negative = inhibition, actives largely listed as inhibitors; also: nearly all actives have a fitted effect of over 55% in size
# Target sequence (P10636 561-689 P618L limits assumed): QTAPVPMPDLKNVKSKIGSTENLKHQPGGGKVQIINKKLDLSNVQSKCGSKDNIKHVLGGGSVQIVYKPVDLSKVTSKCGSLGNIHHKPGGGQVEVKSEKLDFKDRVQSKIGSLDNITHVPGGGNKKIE
#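 Read-out: fluorescence polarization of Alexa 594-labeled tau (0.24 uM), 555 nm excitation, 632 nm emission. Mixtures held 15 uM unlabeled K18 P301L, compound and 20 uM heparin, pH 7 acetate buffer, incubated 6 hr at 37 C.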
# HPGD block: HPGD (human) dehydrogenase inhibition. P15428. hit rate 4.3% among 150,000. Potency, µM, for the others: at the highest dose activity change, negative = inhibition, most hits filed as inhibitors. purified HPGD, NADH fluorescence kinetic, PGE2 substrate; active = well fitted inhibition curve with a large enough effect, not every such curve was filed as active; inconclusive = small, poorly fitted or top-dose-only effect, or another doubt; inactive = no such curve, though single readings can be large or run the other way
# Target sequence (P15428 whole entry, looked up): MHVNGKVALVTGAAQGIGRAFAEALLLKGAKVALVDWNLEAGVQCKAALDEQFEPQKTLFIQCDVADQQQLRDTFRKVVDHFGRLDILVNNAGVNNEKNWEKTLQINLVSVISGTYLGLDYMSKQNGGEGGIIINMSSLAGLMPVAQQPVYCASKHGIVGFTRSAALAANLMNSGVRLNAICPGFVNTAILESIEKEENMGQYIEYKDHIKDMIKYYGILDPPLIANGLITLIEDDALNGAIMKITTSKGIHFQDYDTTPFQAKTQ
#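 20 nM HPGD preincubated 15 min at room temperature with compound in 50 mM Tris-HCl pH 8, 0.01% Tween 20. Started with 1 mM NAD+ and 30 uM prostaglandin E2; NADH fluorescence (360/450 nm) read 5 times over 30-s intervals, last minus first.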
# Tau fibril ThT: tau fibrillization inhibition (ThT binding); recombinant tau K18 P301L, heparin-induced fibrillization, ThT fluorescence; Potency, µM (doses to about 57.4 µM), for inactives: at the top dose activity, negative = inhibition, hits mostly inhibitors; hit rate 2.1% among 270,000; AID 1460; also: nearly all actives have a fitted effect of over 55% in size
#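 ThT emission at 510 nm, taken 1 hr after adding 30 uM dye, quantifies aggregates formed when 20 uM heparin acts on human tau K18 P301L for 6 hr at 37 C.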
# * marks the source's active call; other numbers are inactive results; ? = inconclusive; / = no result given; ! = not active in a repeat; [ ] = dose if it differs, or a comment. Most compounds without a hit are left out; they make up all but 9.5% or so of the library. Unless noted, calls follow the shape of the dose curve; as a rule, active = well fitted curve in the direction sought with a large enough effect; inconclusive = small, poorly fitted or top-dose-only effect, or another doubt; inactive = no such curve, though single readings can be large; an effect the other way counts as inactive or inconclusive. Unless noted, % is scaled to controls: 0 for no effect and ±100 for the full control effect; potency is read from the fitted curve at half-maximal effect.
SMILES,NPSR antag,ALDH1A1 block,Tau fluor counter,Tau fibril FP,HPGD block,Tau fibril ThT
CCOC(=O)C(Cc1ccc(OC)c([N+](=O)[O-])c1)NC(=O)CCC(=O)Nc1ccc(OC)cc1 (centres undefined),-2%,4.5µM*,1%,2%,/,-3%
Cc1ccc(C(=O)c2cn(Cc3ccc(Cl)cc3)c3nc(C)ccc3c2=O)cc1,/,/,-7%,3%,/,-8%
Cc1cccc(OCCSc2nc3ccccc3n2CC(=O)N2CCOCC2)c1C,/,/,-11%,2%,/,-10%
CCN(CC)C(=O)CSc1nc(-c2ccccc2F)nc2c1Cc1c(CO)cnc(C)c1O2,/,/,-5%,-6%,/,?
Cc1cccc(CNC(=O)c2ccc3nc(-c4ccccc4)c(-c4ccccc4)nc3c2)c1,/,/,-12%,-4%,/,1%
N#C/C(=N\Nc1cccc2ccccc12)c1nnc2n1CCCCC2,-31%,22%,3%,-8%,18µM*,12%
Cc1nn(-c2ccc(F)cc2)c2sc(C(=O)N3CCCCCC3)cc12,?,35µM*,-1%,5%,16µM*,1%
CCCCn1cnc2c(sc3nc4c(cc32)CSC(C)(C)C4)c1=O,-20%,1.1µM*,-1%,-3%,-17%,-3%
Cc1ccc(-c2cc[n+](Cc3ccccc3)cc2)cc1,6%,?,-10%,3%,/,-5%
Cc1ccc(OCCN2C(=O)C(=O)c3cc(C)ccc32)cc1,6%,?,-6%,11%,/,?
Cc1ccc(NC(=O)CCc2nc3cccnc3n2-c2ccccc2)cc1Cl,/,/,-28%,1%,/,-5%
COc1ccc(C(C(=O)NCC2CCCO2)N(C(=O)CNC(=O)c2cccs2)c2ccc(C)cc2)cc1OC (centres undefined),-4%,3%,-5%,5%,/,1%
COc1ccc(NS(=O)(=O)c2ccc(OC)c3ccccc23)cn1,-15%[46.1 µM],7.1µM*,-17%,-3%,-20%,4%
COc1ccc(-n2c3c(cc(C#N)c2=O)C(=O)CCC3)cc1,6%,6%,-5%,-6%,/,-5%
O=C(Nc1nc(-c2ccco2)cs1)c1ccccc1,-17%[46.1 µM],?,-13%,0%,-29%,?
O=C(/C=C/NNC(=O)c1ccc(Br)cc1)c1ccccc1,-13%[46.1 µM],10µM*,?,-3%,-20%,25µM*
Nc1c(C(=O)Nc2ccc(Br)cc2)sc2nc(-c3ccco3)ccc12,?,?,?,5%,?,5µM*
CCOC(=O)C1=C(C)NC(=S)N(C(C)=O)C1c1ccc(Cl)cc1 (centres undefined),?,8.9µM*,-6%,?,-9%,-15%
CCOc1c(OC(C)=O)ccc(/C=C/c2ccc3cccc(OC)c3n2)c1[N+](=O)[O-],8%,-4%,?,?,-21%,5.6µM*
S=c1ccss1,/,2.2µM*,-15%,-18%,6.3µM*,?
COc1ccc(C)cc1-n1nnnc1SCC(=O)NNC(=O)c1ccc([N+](=O)[O-])cc1,10%,3.2µM*,-16%,6%,-19%,?
O=C(Nc1ccccc1)N1CCc2scc[n+]2-c2ccccc21,4%,?,-12%,?,-8%,?
CCOC(=O)C1CCC(CN(Cc2c(Cl)cccc2Cl)S(=O)(=O)c2ccc(F)c(C)c2)CC1 (centres undefined),/,/,0%,-5%,/,-1%
Cc1ccccc1NC(=O)Cn1cnc2c(oc3nc4c(cc32)COC(C)(C)C4)c1=O,7%,22µM*,5%,6%,-10%,4%
O=C1CN(C(=O)COC(=O)CCSc2ccccc2Cl)c2ccccc2N1,0%[46.1 µM],14µM*,-6%,5%,18µM*,-10%
SMILES,NPSR antag,ALDH1A1 block,Tau fluor counter,Tau fibril FP,HPGD block,Tau fibril ThT
CCN(CC)c1ccc(/C=N/NC(=O)c2cc(C)nc3ccccc23)cc1,-22%,/,?,15%,/,?
CCc1ccc(OCCCSc2nc(-c3ccc(C(C)(C)C)cc3)nc3cc(=O)[nH]n23)cc1,/,/,-6%,-7%,/,-13%
Cc1cccc(N(CC(=O)NCc2ccc3c(c2)OCO3)C(=O)CCC(=O)Nc2ccccn2)c1,11%[7.67 µM],-11%,-7%,0%,5%,?
O=C(CSCc1c(Cl)cccc1Cl)NCC1CCCO1 (centres undefined),-2%[46.1 µM],?,3%,4%,5µM*,5%
CCC(CC)c1nn2c(=O)cc(COc3ccc(NC(=O)c4ccccc4C)cc3)nc2s1,/,/,4%,-7%,/,?
COc1ccc(-c2cc3ccccc3[nH]2)cc1,3%[7.67 µM],/,?,?,/,?
CCOC(=O)C1=C(C)N(c2ccc(C)cc2)C(=O)/C1=C\c1cccs1,-27%[46.1 µM],-11%,-25%,-18%,-17%,16µM*
O=C(Nc1cccc(Cl)c1)C1=Cc2cc(Cl)ccc2OC1,?,?,?,?,?,-18%
CCN1CCN(c2cc(C)c3cc(NC(=O)c4cncc(Br)c4)ccc3n2)CC1,-21%[46.1 µM],?,?,?,?,?
CCOC(=O)c1nnn(CC(=O)N2N=C(c3ccccc3)CC2c2ccccc2)c1C(=O)OCC (centres undefined),22%[46.1 µM],9%,7%,4%,?,13%
CCn1c(CNC(=O)c2ccc(OC)cc2)nnc1SCC(=O)Nc1cccc(C)c1,/,/,-16%,-13%,/,-6%
CCOC(=O)c1c(CC(C)C)csc1NC=O,-3%[46.1 µM],?,-15%,-3%,-19%,-9%
COc1ccc2c(c1)OC(=O)CC2c1ccc2c(c1)OCO2 (centres undefined),/,?,?,1%[81.3 µM],-6%,-18%[81.4 µM]
CC(C)c1ccc(/C=C2\SC(N3CCCC3)=NC2=O)cc1,-20%,10%,2%,15%,-15%,-14%
Cc1ccc(CN2C(=O)C(=O)c3cc(Br)cc(C)c32)cc1,/,/,?,?,/,28µM*
Cc1c(C(=O)N2CCOCC2)oc2c1-c1nn(CC(=O)NCc3ccccc3)cc1CC2,/,/,4%,2%,/,10%
CC1=NN(Cc2ccccc2)C(=O)/C1=C\c1ccc(N(C)C)cc1,0%[46.1 µM],14µM*,-23%,-1%,-6%,20µM*
COc1cc(/C=C/c2cc(OC(C)=O)c3ccccc3n2)c(OC(C)=O)c([N+](=O)[O-])c1,-27%[46.1 µM],4%,13µM*[quencher],?,-15%,3.2µM*
O=C(Nc1ccc(Cn2cccn2)cc1)c1ccc(COc2ccc(Br)cc2)cc1,-5%[46.1 µM],3%,-8%,-4%,-5%,-10%
CC(OC(=O)c1ccncc1)C(=O)Nc1ccc([N+](=O)[O-])cc1Cl (centres undefined),-2%,?,-2%,1%,/,-5%
Cc1nc(NC(=O)c2ccco2)sc1-c1csc(Nc2ccc(Cl)cc2)n1,-8%[46.1 µM],-5%,?,10%,-13%,7.1µM*
